PubChem BioAssay AID1159580 (chemical genetic matrix, 2015)
The campaign covered roughly 5,500 compounds. About 2,000 (36%) were called active. Another 18% or so got no clear call; they are omitted. No stated cut-off is given here; in the data, active means normalized growth mostly below about 0.91 (no sharp cut-off); inconclusive means no clear call, values can overlap the other calls; inactive means mostly above about 0.92. The list shows a part of the results.

Assay: chemical genetic growth profiling, strain panel (AID 1159580);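 further: tested at 20 µM; growth read once vehicle control cultures reached saturation at 30 °C; 1 = growth at the plate median or of vehicle wells; lower values mean less growth of the strain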
Settings: growth OD

Measured: normalized growth

CC1CCC2(OC1)OC1CC3C4CC[C@H]5C[C@@H](O)CC[C@]5(C)C4CC(=O)[C@]3(C)C1C2C (some centres not stated)
inactive: S. cerevisiae deletion strains, locus YJR075W, strain HOC1, hits give low values 1.01 | S. cerevisiae deletion strains, locus YKL009W, strain mrt4, hits give low values 0.965 | S. cerevisiae deletion strains, locus YKL068W, hits give low values 0.992 | S. cerevisiae deletion strains, locus YKL085W, strain MDH1 (second series), hits give low values 0.989 | S. cerevisiae deletion strains, locus YKL085W, strain MDH1, hits give low values 0.989 | S. cerevisiae deletion strains, locus YKL160W, strain elf1, hits give low values 1.01 | S. cerevisiae deletion strains, locus YKL190W, strain CNB1, hits give low values 1.01 | S. cerevisiae deletion strains, locus YKR001C, strain vps1, hits give low values 0.98 | S. cerevisiae deletion strains, locus YKR026C, strain gcn3, hits give low values 1.02 | S. cerevisiae deletion strains, locus YKR091W, strain srl3, hits give low values 1.01 | S. cerevisiae deletion strains, locus YLL001W, strain dnm1, hits give low values 0.987 | S. cerevisiae deletion strains, locus YLL026W, hits give low values 1.01 | S. cerevisiae deletion strains, locus YLL041C, strain sdh2, hits give low values 1 | S. cerevisiae deletion strains, locus YLR027C, strain aat2, hits give low values 1 | S. cerevisiae deletion strains, locus YLR039C, strain RIC1, hits give low values 0.972 | S. cerevisiae deletion strains, locus YLR058C, strain SHM2, hits give low values 1.01 | S. cerevisiae deletion strains, locus YLR102C, strain apc9, hits give low values 0.982 | S. cerevisiae deletion strains, locus YLR113W, strain HOG1, hits give low values 0.97 | S. cerevisiae deletion strains, locus YLR221C, strain rsa3, hits give low values 0.994 | S. cerevisiae deletion strains, locus YLR258W, strain gsy2, hits give low values 0.995 | S. cerevisiae deletion strains, locus YLR262C, strain YPT6 (second series), hits give low values 0.97 | S. cerevisiae deletion strains, locus YLR262C, strain YPT6, hits give low values 0.993 | S. cerevisiae deletion strains, locus YLR268W, strain sec22, hits give low values 0.952 | S. cerevisiae deletion strains, locus YLR320W, strain mms22, hits give low values 0.975 | S. cerevisiae deletion strains, locus YLR330W, strain CHS5, hits give low values 1.02 | S. cerevisiae deletion strains, locus YLR342W, strain FKS1 (second series), hits give low values 1.06 | S. cerevisiae deletion strains, locus YLR342W, strain FKS1, hits give low values 1 | S. cerevisiae deletion strains, locus YLR357W, strain rsc2, hits give low values 0.992 | S. cerevisiae deletion strains, locus YLR370C, strain arc18, hits give low values 1.02 | S. cerevisiae deletion strains, locus YLR371W, strain rom2, hits give low values 0.976 | S. cerevisiae deletion strains, locus YLR384C, strain iki3, hits give low values 1.02 | S. cerevisiae deletion strains, locus YLR418C, strain cdc73, hits give low values 0.934 | S. cerevisiae deletion strains, locus YML016C, strain PPZ1, hits give low values 1.01 | S. cerevisiae deletion strains, locus YML032C, strain rad52, hits give low values 0.965 | S. cerevisiae deletion strains, locus YML120C, strain ndi1, hits give low values 1 | S. cerevisiae deletion strains, locus YML124C, strain tub3, hits give low values 0.981 | S. cerevisiae deletion strains, locus YMR058W, strain fet3, hits give low values 1.03 | S. cerevisiae deletion strains, locus YMR078C, strain ctf18, hits give low values 1.01 | S. cerevisiae deletion strains, locus YMR125W, strain sto1, hits give low values 1.04 | S. cerevisiae deletion strains, locus YMR129W, hits give low values 1.03 | S. cerevisiae deletion strains, locus YMR205C, strain PFK2, hits give low values 1 | S. cerevisiae deletion strains, locus YMR223W, strain ubp8, hits give low values 0.999 | S. cerevisiae deletion strains, locus YMR231W, strain pep5, hits give low values 1.02 | S. cerevisiae deletion strains, locus YMR263W, strain SAP30, hits give low values 1.01 | S. cerevisiae deletion strains, locus YMR307W, strain GAS1, hits give low values 1.01 | S. cerevisiae deletion strains, locus YNL067W, strain RPL9B, hits give low values 0.991 | S. cerevisiae deletion strains, locus YNL071W, strain lat1, hits give low values 1.02 | S. cerevisiae deletion strains, locus YNL128W, strain TEP1, hits give low values 1.01 | S. cerevisiae deletion strains, locus YNL153C, strain GIM3, hits give low values 0.992 | S. cerevisiae deletion strains, locus YNL183C, strain NPR1, hits give low values 0.943 | S. cerevisiae deletion strains, locus YNL209W, strain ssb2, hits give low values 1.01 | S. cerevisiae deletion strains, locus YNL233W, strain BNI4, hits give low values 0.998 | S. cerevisiae deletion strains, locus YNL248C, strain rpa49, hits give low values 1.02 | S. cerevisiae deletion strains, locus YNL250W, strain rad50, hits give low values 0.98 | S. cerevisiae deletion strains, locus YNL271C, strain bni1, hits give low values 0.979 | S. cerevisiae deletion strains, locus YNL298W, strain CLA4, hits give low values 0.983 | S. cerevisiae deletion strains, locus YNL307C, strain MCK1, hits give low values 0.982 | S. cerevisiae deletion strains, locus YNL322C, strain KRE1 (second series), hits give low values 1.01 | S. cerevisiae deletion strains, locus YNL322C, strain KRE1, hits give low values 1.01 | S. cerevisiae deletion strains, locus YNR049C, strain mso1, hits give low values 1 | S. cerevisiae deletion strains, locus YNR052C, strain pop2, hits give low values 0.982 | S. cerevisiae deletion strains, locus YOL006C, strain TOP1, hits give low values 1.01 | S. cerevisiae deletion strains, locus YOL012C, strain htz1 0.834 | S. cerevisiae deletion strains, locus YOL147C, strain pex11, hits give low values 0.993 | S. cerevisiae deletion strains, locus YOR001W, strain rrp6, hits give low values 0.983 | S. cerevisiae deletion strains, locus YOR061W, strain CKA2, hits give low values 1.01 | S. cerevisiae deletion strains, locus YOR069W, strain VPS5, hits give low values 1.01 | S. cerevisiae deletion strains, locus YOR070C, strain gyp1, hits give low values 1.01 | S. cerevisiae deletion strains, locus YOR080W, strain dia2, hits give low values 1.04 | S. cerevisiae deletion strains, locus YOR083W, strain WHI5, hits give low values 0.957 | S. cerevisiae deletion strains, locus YOR106W, strain vam3, hits give low values 1.02 | S. cerevisiae deletion strains, locus YOR136W, strain idh2, hits give low values 0.995 | S. cerevisiae deletion strains, locus YOR144C, strain elg1, hits give low values 0.989 | S. cerevisiae deletion strains, locus YOR184W, strain ser1, hits give low values 0.96 | S. cerevisiae deletion strains, locus YOR231W, strain MKK1, hits give low values 0.963 | S. cerevisiae deletion strains, locus YOR265W, strain rbl2, hits give low values 1.01 | S. cerevisiae deletion strains, locus YOR270C, strain vph1, hits give low values 1.02 | S. cerevisiae deletion strains, locus YOR290C, strain snf2, hits give low values 1.03 | S. cerevisiae deletion strains, locus YOR316C, strain cot1, hits give low values 0.991 | S. cerevisiae deletion strains, locus YPL051W, strain arl3, hits give low values 1.02 | S. cerevisiae deletion strains, locus YPL055C, strain LGE1, hits give low values 1.02 | S. cerevisiae deletion strains, locus YPL078C, strain atp4, hits give low values 1.06 | S. cerevisiae deletion strains, locus YPL106C, strain sse1, hits give low values 1.02 | S. cerevisiae deletion strains, locus YPL240C, strain hsp82, hits give low values 1.01 | S. cerevisiae deletion strains, locus YPL241C, strain CIN2, hits give low values 1.01 | S. cerevisiae deletion strains, locus YPL256C, strain CLN2, hits give low values 0.963 | S. cerevisiae deletion strains, locus YPR119W, strain clb2, hits give low values 0.989 | S. cerevisiae deletion strains, locus YPR141C, strain kar3, hits give low values 0.986 | S. cerevisiae deletion strains, locus YPR163C, strain tif3, hits give low values 0.98 | S. cerevisiae deletion strains, locus YPR167C, strain met16, hits give low values 0.99 | S. cerevisiae deletion strains, strain wtn01, hits give low values 0.96 | S. cerevisiae strains, strain wild type, hits give low values 1.01
